# Pf growth 48h: Primary qHTS for delayed death inhibitors of the malarial parasite plastid, 48 hour incubation. AID 504832, 2011. 5.9% of 310,000 active. P. falciparum luciferase growth in erythrocytes, 48 h. Potency, µM (series often up to 28.7 µM), for the others: top-dose activity change, negative = inhibition, actives largely listed as inhibitors; also: potency is read from the fitted curve at half-maximal effect; % is scaled to controls: 0 for no effect and ±100 for the full control effect
#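 Erythrocytes infected with P. falciparum carrying an integrated firefly luciferase reporter (2% hematocrit, 0.1% parasitemia final) were exposed to compounds in RPMI 1640 with 0.5% Albumax at 37 C, 5% CO2. Growth inhibition was scored as reduced luminescence.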
# HCMV antiviral: qHTS Assay for inhibitors of the human cytomegalovirus (HCMV). AID 1259415, 2018. 4.5% of 410,000 active. activity change, negative = inhibition, % at 57.5 µM. HFF cells, HCMV-luciferase reporter, 72 h; stronger effect = lower value; in the data active = activity change below about -60%; inconclusive = no clear call, values can overlap the other calls; inactive = above about -39%; also: % is scaled to controls: 0 for no effect and ±100 for the full control effect
#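 HFF cells seeded 16 h at 37C, treated with compounds, infected with luciferase-reporter HCMV at MOI 1 PFU/cell; luciferase read at 72 h post infection, normalized to buffer-only and Salinomycin controls.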
# Lassa entry inh: qHTS for Inhibitors of binding or entry into cells for Lassa Virus; Lassa virus pseudotype entry inhibition, cell reporter; Potency, µM (series often up to 37.9 µM), inactives show top-dose activity change, negative = inhibition, actives largely listed as inhibitors; 1.2% of 300,000 active; calls by dose curve; tested in HEK293 cells; also: potency is read from the fitted curve at half-maximal effect; % is scaled to controls: 0 for no effect and ±100 for the full control effect; nearly all actives have a fitted effect of over 50% in size
# HCV inh: qHTS Assay for Inhibitors of Hepatitis C Virus (HCV). Potency, µM (highest dose often 41.8 µM), for inactives: at the top dose activity change, negative = inhibition, actives largely listed as inhibitors. 3.4% of 340,000 active. AID 651820, 2012. Huh7.5.1 HCVcc-Cre infection, luciferase reporter, 44 h; also: potency is read from the fitted curve at half-maximal effect; % is scaled to controls: 0 for no effect and ±100 for the full control effect
#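 Seed cells (1,000/well) for 4 h; treat with compound and infect with HCVcc-Cre, moi about 0.5. Incubate 44 h, then detect luciferase activity.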
# Pf growth 96h: Primary qHTS for delayed death inhibitors of the malarial parasite plastid, 96 hour incubation; P. falciparum luciferase reporter growth, 96 h; Potency, µM (highest dose often 28.7 µM), for the others: at the top dose activity change, negative = inhibition, most hits filed as inhibitors; 6.9% of 320,000 active; AID 504834, 2011; also: potency is read from the fitted curve at half-maximal effect; % is scaled to controls: 0 for no effect and ±100 for the full control effect
#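 Parasite growth measured via integrated firefly luciferase reporter in P. falciparum. Infected erythrocytes at 2% hematocrit, 0.05% parasitemia final were treated 96 hours at 37 C under 5% CO2, and luminescence was read.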
# MARV entry inh: qHTS for inhibitors of binding or entry into cells for Marburg Virus | Marburg virus pseudotyped entry inhibition, cell reporter | Potency, µM (highest dose often 37.8 µM), without a hit: at the top dose activity change, negative = inhibition, most hits filed as inhibitors | 1.8% of 300,000 active | AID 540276, 2011; calls by dose curve; tested in HEK293 cells; also: potency is read from the fitted curve at half-maximal effect; % is scaled to controls: 0 for no effect and ±100 for the full control effect
# HCV inh confirm: qHTS Assay for Inhibitors of Hepatitis C Virus (HCV): Confirmation Assay for Cherry-picked Compounds. Potency, µM (titrated, usually from 41.8 µM), for inactives: at the top dose activity, negative = inhibition, most hits filed as inhibitors. shares compounds with HCV inh. 78% of 640 active. HCVcc-Cre infectious virus cell assay, luciferase, inhibition. AID 720575, 2013; also: potency is read from the fitted curve at half-maximal effect; nearly all actives have a fitted effect of over 80% in size
# HCV cytotox: qHTS Assay for Inhibitors of Hepatitis C Virus (HCV): Cytotoxicity Counterscreen for Cherry-picked Compounds; shares compounds with HCV inh; HCV host cell line cytotoxicity counterscreen; Potency, µM (top dose mostly 41.8 µM), for the others: top-dose activity change, negative = cytotoxicity, hits mostly inhibitors; 22% of 640 active; AID 720576, 2013;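 also: potency is read from the fitted curve at half-maximal effect; 44 h compound exposure; % is scaled to controls: 0 for no effect and ±100 for the full control effect; nearly all actives have a fitted effect of over 55% in size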
# The depositor's hits bear a star; ? = inconclusive; · = not tested or not shown; + = active, no number; [ ] = another dose, or the depositor's remark. The list is not random: actives were taken first. Their share in the collection is about 14%. Unless noted, calls follow the shape of the dose curve; as a rule, active = well fitted curve in the direction sought with a large enough effect; inconclusive = small, poorly fitted or top-dose-only effect, or another doubt; inactive = no such curve, though single readings can be large; an effect the other way counts as inactive or inconclusive.
SMILES,Pf growth 48h,HCMV antiviral,Lassa entry inh,HCV inh,Pf growth 96h,MARV entry inh,HCV inh confirm,HCV cytotox
COc1cc(NC(=O)c2ccccc2F)c(OC)cc1NC(=O)CN1CCOCC1,-1.9%,5.6,-17.8%,?,?,0.8%[46.1 µM],?,11.3%
CCOc1ccc(Cl)cc1CNCCCSc1nnnn1C,·,-11.3,-9.5%[46.1 µM],·,·,-21.6%[46.1 µM],·,·
Cc1nn(C)c(Nc2ccc(Br)cc2)c1Br,?,-83.2*,·,3.55µM*,19.3%,-21.9%[46.1 µM],4.99µM*,8.87µM*
O=C(c1cn(-c2ccccc2)nc1-c1cccc([N+](=O)[O-])c1)N1CCCCC1,?,?,-29.9%,?,22.9%,1.8%[46.1 µM],11.2µM*,26.1%
O=C(CCC1CCCN(C(=O)C2CCCC2)C1)NCc1ccc(F)c(F)c1 (stereo not given),?,-21.8,-17.9%[46.1 µM],-15.6%,-6.2%,-16.3%,·,·
CC(C)CNC(=S)N(CCN(C)C)Cc1cc2cc3c(cc2[nH]c1=O)OCO3,0.0%,48.1,?,4.47µM*,-9.8%,5.5%[46.1 µM],0.5%,16.6%
C[C@H](NC(=O)c1ncn2c1C(=O)N[C@@H](C)C2)c1ccccc1,·,-20.5,·,·,·,·,·,·
COc1cc(N)c(Cl)cc1C(=O)N[C@H]1CCN(CCCOc2ccc(F)cc2)C[C@H]1OC,2.62µM*,-94.3*,·,1.78µM*,4.65µM*,·,4.45µM*,4.0%
COc1ccc(OC)c2nc(-c3ccc4c(c3)OCO4)ccc12,·,135.2,?,4.47µM*,421.8%,?,8.87µM*,24.0%
CC(C)(O)C#Cc1ccc([C@@H]2C[C@H]3CN(c4ccccc4)C(=O)[C@]34CCCN24)s1,?,-99.2*,?,?,-3.5%,?,7.05µM*,-82.6%
c1ccc2c(Nc3nc(-c4ccncc4)nc4ccccc34)cccc2c1,?,84.8,-5.2%,?,?,?,·,·
CCNC(=O)C1(C)CCN(Cc2cccc(Oc3ccccc3)c2)C1 (stereo not given),·,-20.3,·,·,·,·,·,·
CCOc1ccc2nc(N3CCCCCC3)sc2c1,210.8%,109.9,?,-7.7%,?,?,·,·
Cc1ccc(Cn2cc(CN3CC(N4CCN(CCN(C)C)CC4)CS3(=O)=O)nn2)cc1 (stereo not given),·,1.1,·,·,·,·,·,·
C/C(=N\NC(N)=S)C1=CCC2C3CC[C@H]4CC(O)CC[C@]4(C)C3CC[C@]12C (stereo not given in full),·,-38.0,·,?,11.7µM*,·,7.91µM*,0.0%
COc1ccc(-n2nnc(-c3nsc(NC(=O)c4cccs4)n3)c2C)cc1OC,·,8.3,-2.6%[46.1 µM],·,·,·,·,·
COc1ccc(-c2cc(C)no2)cc1S(=O)(=O)N1CCN(c2ccc([N+](=O)[O-])cc2)CC1,?,+,·,3.98µM*,?,·,8.87µM*,25µM*
CCCN(CC1CC1)C(=S)NC(=O)c1ccccc1C,·,-10.9,·,·,·,·,·,·
CCOc1ccc(C(=O)C(CCC(CN(C)C)C(=O)c2ccc(OCC)cc2)CN(C)C)cc1 (stereo not given),?,-98.9*,4.11µM*,3.16µM*,?,1.03µM*,7.91µM*,7.91µM*
NC(=S)NN=C1c2ccccc2-c2cc(Br)ccc21,·,-36.8,-11.5%,?,·,?,6.28µM*,-32.6%
COc1ccc2c(c1)O[C@@H](c1ccc3c(c1)OCO3)[C@H](OC(=O)NCCOc1ccccc1)C2=O,·,·,·,·,·,45.1%[14.2 µM],·,·
Cc1ccccc1CCNC(=O)c1cc2ccccn2n1,·,88.9,2.6%[46.1 µM],·,·,·,·,·
CCOc1nc(-c2ccccc2O)nc2ccccc12,22.8%,3.9,2.1%,?,19.2%,3.3%,6.28µM*,0.887µM*
COc1ccccc1/C=C/c1nc(C#N)c(NC2CCCCC2)o1,·,-17.0,?,·,·,?,·,·
COc1cccc(C(=O)NCC(=O)OCC(=O)NC2CCCCC2)c1,·,16.0,0.7%,11.5%,·,-7.9%,·,·
SMILES,Pf growth 48h,HCMV antiviral,Lassa entry inh,HCV inh,Pf growth 96h,MARV entry inh,HCV inh confirm,HCV cytotox
CN(CC(=O)NCCc1ccc(S(N)(=O)=O)cc1)Cc1ccc(Cl)cc1Cl,-11.6%,-86.3*,-17.1%,7.08µM*,-7.6%,?,8.87µM*,17.7µM*
CC(C)(C)c1ccc(S(=O)(=O)/N=C2\C=C(NS(=O)(=O)c3ccccc3)C(=O)c3ccccc32)cc1,-8.5%,-10.9,?,-19.2%,3.4%,-11.1%[46.1 µM],·,·
CCN1C(=O)/C(=C\c2cccs2)C(C(=O)OC)=C1C,·,4.8,4.7%,3.98µM*,?,-7.0%,?,?
O=C1S/C(=C/c2ccc(N3CCOCC3)o2)C(=O)N1Cc1c(F)cccc1Cl,5.4%,-11.4,7.4%,?,·,?,12.5µM*,11.2%
CCOC(=O)c1cc(-c2ccc(C)cc2)n(CCC(=O)Nc2ccc(C(C)C)cc2)c1C,·,-26.7,·,·,·,?,·,·
COc1ccc(Br)cc1/C=C/C(=O)Nc1ccc(C)cc1,0.3%,68.3,?,?,-6.2%,?,7.05µM*,7.7%
COc1ccccc1-c1noc2c1C(=O)N(Cc1cn(Cc3ccccc3)nn1)CC2,·,-10.4,·,·,·,·,·,·
COc1cc2c(=O)n(CCC(=O)NCC3CCCO3)c(=O)n(CC(=O)c3ccc(Cl)cc3)c2cc1OC (stereo not given),-1.7%,-23.3,·,2µM*,36.2%,·,7.91µM*,26.2%
COc1cc(CSc2nnnn2-c2ccc(C)cc2)cc(OC)c1OC,?,-88.8*,3.66µM*,?,118.7%,?,1.77µM*,-93.7%
CCOc1cc(-c2noc(-c3ccncc3)n2)cc(Br)c1OC,12.6%,28.1,-29.2%,?,?,-28.6%,?,25.2%
CCCCCNC(=O)c1cn(CC)c2cc(N3CCN(C)CC3)c(F)cc2c1=O,?,5.6,-25.3%,?,14.7µM*,?,14.1µM*,-28.2%
CCOc1ccc(CCNC(=O)c2cc(=O)[nH]c3ccc(S(=O)(=O)N4CCCCC4C)cc23)cc1OCC (stereo not given),·,14.1,-2.7%[46.1 µM],·,·,·,·,·
c1ccc2c(c1)[nH]c1c(N3CCCC3)ncnc12,?,?,-27.3%,8.91µM*,2.62µM*,?,7.05µM*,15.8µM*
